MbtI inh: blocks the Mycobacterium tuberculosis siderophore enzyme MbtI; purified MbtI enzyme, fluorescence intensity read-out; AID 493033; 100,000 tested, 0.89% active; inhibition, % (concentration not given with the values); P9WFX0; in the data active = inhibition mostly above about 56%, no sharp cut-off; inactive = mostly below about 77%
Target sequence (P9WFX0 whole entry, looked up): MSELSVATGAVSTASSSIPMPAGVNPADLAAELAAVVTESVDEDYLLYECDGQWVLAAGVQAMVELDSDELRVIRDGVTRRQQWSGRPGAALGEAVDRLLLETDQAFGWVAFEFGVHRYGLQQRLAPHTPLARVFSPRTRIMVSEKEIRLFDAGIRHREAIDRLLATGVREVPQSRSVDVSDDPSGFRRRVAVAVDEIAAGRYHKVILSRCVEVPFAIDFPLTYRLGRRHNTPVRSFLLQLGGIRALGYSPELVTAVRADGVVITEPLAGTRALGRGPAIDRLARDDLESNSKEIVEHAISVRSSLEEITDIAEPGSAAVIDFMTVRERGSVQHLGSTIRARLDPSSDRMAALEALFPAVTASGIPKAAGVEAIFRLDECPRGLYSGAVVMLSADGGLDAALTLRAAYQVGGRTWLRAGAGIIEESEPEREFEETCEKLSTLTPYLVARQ
Polio RdRp inh: inhibitors of poliovirus RNA polymerase binding and polymerization; P03300; poliovirus polymerase elongation, fluorescence polarization; active compounds read low; % elongation, % (compound at 16.7 µg/mL); 150,000 tested, 0.66% active; in the data active = % elongation below about 90%
AID504770: growth inhibitors of E. coli YBA685 in a screen for V. cholerae RctB (chromosome II replication) inhibitors; E. coli YBA685 rctB-dependent plasmid, OD600 growth, 3 h; active compounds read low; z-score (concentration not given with the values); 130,000 tested, 0.27% active; AID 504770; in the data active = z-score below about -2, passing the limit was not always enough
Mtb MenB inh: blocks the Mycobacterium tuberculosis MenB enzyme; P9WNP5; MenB enzyme assay, absorbance read-out; inhibition, % (no concentration beside the values); 100,000 tested, 0.43% active; AID 540299; in the data active = inhibition above about 21%, passing the limit was not always enough
Hits are given with their value; 0 = inactive; - = not tested or not shown. Most compounds without a hit are left out; they make up all but 1.4% or so of the library.

SMILES | MbtI inh | Polio RdRp inh | AID504770 | Mtb MenB inh
Cc1nc(Cc2nnc(SCC(=O)NCC34CC5CC(CC(C5)C3)C4)o2)cs1 | 0 | 0 | -2.85 | 0
O=S(=O)(c1cccs1)N1CCCN(S(=O)(=O)c2cccs2)CC1 | 0 | 0 | 0 | 26
Cc1cc(COC(=O)c2ccc(C#N)cc2)no1 | 0 | 0 | 0 | 0
CCOC(=O)c1c(NC(=O)C(C)Oc2ccc(Cl)c(C)c2)sc2c1CCCC2 (stereo not drawn) | - | 0 | - | -
Cn1c(=O)sn(-c2ccccc2)c1=O | 100 | 0 | -5.2 | 0
COC(=O)C1=C(C)NC(=O)C1(NS(=O)(=O)c1ccc(C)cc1)C(F)(F)F (stereo not drawn) | 0 | 0 | 0 | 0
COc1ccc(CN2C(=O)C=CC2=O)cc1 | - | - | 0 | -
CCOc1ccccc1C(=O)N=C1NC(=O)CS1 | 0 | 0 | 0 | 0
Cn1c(SCc2ccccc2)nnc1C1CCCN(CC(=O)Nc2ccc3c(c2)OCO3)C1 (stereo not drawn) | 0 | 0 | 0 | 0
CCc1nnc(Cn2nnc3c(=O)[nH]c(C(=O)Nc4ccc(C)cc4)nc32)s1 | 0 | 86 | 0 | 0
CCCc1ccc(OCC(=O)Nc2sc3c(c2C(=O)OC)CCCCC3)cc1 | - | 85.0 | - | -
O=c1[nH]snc1N1CCCCC1 | 0 | 64.0 | 0 | 0
S=C(NCCCn1ccnc1)Nc1ccccc1 | 0 | 23 | 0 | 0
Cc1nc2ccccc2c(=O)n1-c1ccc(C(=O)NC(C)c2ccccn2)cc1 (stereo not drawn) | 0 | 34 | 0 | 0
CC(=O)N1CC(C(=O)Nc2ccc(S(=O)(=O)N3CCOCC3)cc2)Oc2ccccc21 (stereo not drawn) | 0 | 0 | 0 | 0
N#CSC(C#N)Cc1ccc(Cl)c(Cl)c1 (stereo not drawn) | 89 | 0 | -4.2 | -
Clc1cccc(Cl)c1Cn1nnc(-c2ccccc2)n1 | - | 0 | 0 | 0
CCc1c(C)nc(SCCOc2ccc(OC)cc2)[nH]c1=O | - | - | 0 | -
CCC(=O)Nc1ccc(S(=O)(=O)N2CCCC2)cc1 | 0 | 0 | 0 | 0
Cc1cc(NNS(=O)(=O)c2ccc(OC(F)(F)F)cc2)n2ncnc2n1 | 0 | 0 | 0 | 0
CCOC(=O)c1nnn(-c2nn3nnnc3c3ccccc23)c1C | 0 | 0 | 0 | 32.3
CC1=C/C(=N\Nc2nncc3ccccc23)CC1 | 0 | 0 | 0 | 0
Cc1ccc2nc(Cn3nnc(-c4ccccc4)n3)cn2c1 | 0 | 0 | 0 | 0
Cc1ccc(/C=C2/CC(C)C/C(=C\c3ccc(C)o3)C2=O)o1 (stereo not drawn) | 92 | 0 | 0 | 0
COc1cccc(C2CC(=O)N3CN(C4CCCCC4)CSC3=C2C#N)c1 (stereo not drawn) | - | 77 | - | -
SMILES | MbtI inh | Polio RdRp inh | AID504770 | Mtb MenB inh
O=C(O)c1nc(-c2ccccc2)cc(-c2ccccc2)n1 | 0 | 0 | 0 | 35
CCOc1cc(CCC(=O)O)on1 | 0 | 0 | 0 | 0
C=C1C2(C(=O)Nc3ccc(C(=O)OC)cc3)CCC(C2)C1(C)C (stereo not drawn) | 0 | 0 | 0 | 0
CCn1cc(C(=O)O)c(=O)c2cc(F)c(N3CCN(C(=S)Nc4ccc5c(c4)OCO5)CC3)cc21 | 0 | 0 | -3.05 | 0
CC1Cc2ccccc2N1C(=O)Cn1c(=O)oc2ccccc21 (stereo not drawn) | - | - | 0 | -
CC(C)(C)Nc1nc2c(s1)CCCC2 | 78 | 0 | 0 | 0
COc1ccc2c(c1)Cc1sc(NC(=O)c3cccc(Cl)c3)nc1-2 | - | 63 | - | -
CC(=O)Oc1ccc(OC(C)=O)c(C2=C3C(=O)N(CCc4c[nH]c5ccccc45)CC(=O)N3CCC2)c1 | 100 | 0 | 0 | 0
O=C(c1ccccc1O)N1CCOCC1 | - | 0 | 0 | 0
Cc1sc2nc(CC(=O)N3CCCC3)[nH]c(=O)c2c1C | 0 | 75 | 0 | 0
Cc1ccc(-c2cc(-c3ccccc3)nc(=O)[nH]2)cc1 | 0 | 0 | 0 | 0
C=CCn1cnc2c1c(=O)[nH]c(=O)n2C | 0 | 0 | 0 | 0
CO/N=C(\C(=O)NC1C(=O)N2C(C(=O)OCOC(=O)C(C)(C)C)=C(/C=C\c3scnc3C)CSC12)c1csc(N)n1 (stereo not drawn) | 0 | 0 | 0 | 0
O=C(CSc1cccc[n+]1[O-])c1cc2ccccc2o1 | 98 | 0 | 0 | -
CSc1sc(C(=O)N(C)C)cc1S(=O)(=O)C(C)C | - | - | 0 | -
O=C1c2cccc3cccc(c23)C(=O)N1c1ccc2c(c1)OCO2 | - | - | 0 | -
O=C(Nc1ccc2[nH]c(=O)[nH]c2c1)NC1CCCCC1 | 0 | 90 | 0 | 0
CC(=O)Nc1nc2c(Br)cc(Br)cc2c(=O)s1 | - | - | 0 | -
CCCNC(=O)N(C)c1ncnnc1NC | 0 | 0 | 0 | 28.8
CCN(CCO)c1nc(NC2CCCCC2)c2cnn(C)c2n1 | 0 | 0 | -2.1 | 0
CCN(CC)CCC(=O)c1ccc(OC(C)C)cc1 | 65 | 0 | 0 | 0
Cc1nc(C)c(/C(O)=C/c2nc3cc(Cl)ccc3oc2=O)o1 | 0 | 0 | 0 | 0
O=C(COc1ccccc1O)NCCO | 0 | 0 | 0 | 0
O=C1NC(=Nc2ccc(F)cc2)CS1 | 78.1 | 0 | 0 | 0
O=S(=O)(c1ccc(I)cc1)N1CCCCCC1 | 0 | 0 | 0 | 0
SMILES | MbtI inh | Polio RdRp inh | AID504770 | Mtb MenB inh
CCCN(CCC)CCCNC(=O)c1cc2c(-c3ccc(OC)c(OC)c3)nn(C)c2s1 | - | 83.0 | - | -
CC(C)(C)C1=NN(c2nc3ccc(Cl)cc3s2)C(=O)C1 | 60.2 | 0 | 0 | 0
CCOc1ccc(NC(=O)CN(C)C(C)c2nnc(-c3cccs3)o2)cc1OCC (stereo not drawn) | 0 | 0 | 0 | 0
CC(C)(C)c1ccc(-c2cc3ncc(-c4ccccc4)c(N)n3n2)cc1 | 0 | 0 | -2.3 | 0
O=c1cc(CSc2ncccn2)c2cc3c(cc2o1)CCC3 | 0 | 0 | 0 | 0
COC(=O)COc1ccc2cccc(-n3cnnn3)c2c1 | 0 | 0 | 0 | 39
CCN(CC)S(=O)(=O)c1ccc2c(c1)nc(CCC(=O)Nc1ccc(C(C)C)cc1)n2CC | 0 | 0 | 0 | 0
Cc1oc2c(c1C(=O)O)C(=O)c1ccccc1C2=O | 0 | 66 | 0 | 0
COc1ccc2c(c1)C1(NNc3ccccc3O1)C(=O)N2 (stereo not drawn) | 0 | 0 | -10.7 | 0
Cc1ccc(C2=N/C(=C\c3c(C)nn(-c4ccccc4)c3N3CCCC3)C(=O)O2)s1 | 0 | 28.0 | 0 | 0
Nc1ccc(N2CCOCC2)c(N)c1 | 0 | 56 | 0 | 0
O=S(=O)(NC1=NCCS1)c1ccc(N=NN2CCCCC2)cc1 | 0 | 0 | 0 | 0
O=c1[nH]c(CN2CCOCC2)nc2ccccc12 | 0 | 70 | 0 | 0
O/N=C(/Cn1nnc(N2CCCC2)n1)c1ccc(Cl)cc1 | 0 | 0 | 0 | 0
CC1(C)CSC(=NCc2ccccc2)N1C(=O)Cn1[nH]c(=O)c2ccccc2c1=O | 0 | 0 | 0 | 0
Nc1ccc(Oc2ccccc2)cc1 | 0 | 0 | 0 | 0
Cc1[nH]n(-c2ccc(Br)cc2)c(=O)c1C1=c2ccccc2=NC1=O | 64.0 | 0 | 0 | 0
CCc1ccc2nc(N3CCCCC3)c(C#N)cc2c1 | 0 | 0 | 0 | 0
O=C(NC1CCCCC1)Sc1ccc(Cl)cc1 | 76 | 0 | 0 | 0
CCS(=O)(=O)C1=NSC2=NC(=O)/C(=C\c3ccco3)C(=N)N21 | 0 | 72 | 0 | 0
O=c1[nH]c2ccccc2c(O)c1-c1nc2ccccc2c(=O)[nH]1 | 0 | 0 | 0 | 42.6
Cc1sc2c(c1C)CSC(C(=O)O)=C2 | 97.6 | 0 | 0 | 0

Screening data (PubChem BioAssay)
